# SARS PLP yeast – inhibitors of SARS-CoV papain-like protease in yeast | S. cerevisiae expressing SARS-CoV PLpro, growth rescue | Potency, µM (series often up to 32.9 µM), without a hit: top-dose activity, positive = growth rescue, actives largely listed as activators | 0.19% of 330,000 active | AID 485353; calls by dose curve; note: potency is the fitted concentration of half-maximal effect; 0% is about no effect; nearly all actives have a fitted effect of over 55% in size
# HCMV antiviral – blocks human cytomegalovirus replication. HFF cells, HCMV-luciferase reporter, 72 h; active compounds read low. activity change, negative = inhibition, % at 57.5 µM. 4.5% of 410,000 active. AID 1259415; in the data active = activity change below about -60%; inconclusive = no clear call, values can overlap the other calls; inactive = above about -39%; note: % is set by controls: 0 for no effect and ±100 for the full control effect
#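 Luciferase read-out from HCMV-luciferase-infected HFFs (MOI 1 PFU/cell) 72 h post infection at 37C; compounds added after 16 h cell attachment; activity normalized between buffer-only basal and Salinomycin (10uM) inhibitor controls.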
# HCV inh – inhibitors of hepatitis C virus infection; Huh7.5.1 HCVcc-Cre infection, luciferase reporter, 44 h; Potency, µM (top dose mostly 41.8 µM), inactives show at the top dose activity change, negative = inhibition, usual class: inhibitors; 3.4% of 340,000 active; note: potency is the fitted concentration of half-maximal effect; % is set by controls: 0 for no effect and ±100 for the full control effect
#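 1,000 cells/well; 4 h culture; + compound; + HCVcc-Cre (~0.5 moi); 44 h; luciferase substrate, RT 15 min; read 15 sec.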
# Sm TGR block – S. mansoni TGR enzyme inhibition | Q962Y6 | purified TGR, DTNB reduction, TNB absorbance 405 nm | Potency, µM (series often up to 114 µM), for inactives: top-dose activity change, negative = inhibition, most hits filed as inhibitors | 3% of 360,000 active | AID 485364; note: potency is the fitted concentration of half-maximal effect; % is set by controls: 0 for no effect and ±100 for the full control effect; nearly all actives have a fitted effect of over 60% in size
#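 Kinetic colorimetric format: TGR-catalysed, NADPH-driven DTNB reduction monitored via TNB absorbance. Enzyme dispensed at 20 nM; compound exposure 15 min at room temperature before reaction start.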
# Pf growth 48h – P. falciparum growth inhibition at 48 hours (one generation). P. falciparum luciferase growth in erythrocytes, 48 h. Potency, µM (series often up to 28.7 µM), inactives show at the highest dose activity change, negative = inhibition, most hits filed as inhibitors. 5.9% of 310,000 active; note: potency is the fitted concentration of half-maximal effect; % is set by controls: 0 for no effect and ±100 for the full control effect
#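 Here the parasites carry a stable luciferase gene and grow inside erythrocytes in Albumax-based RPMI medium with compound for one erythrocytic cycle. Activity is scored as loss of luminescent signal.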
# Pf growth 96h – P. falciparum growth inhibition at 96 hours; P. falciparum luciferase reporter growth, 96 h; Potency, µM (highest dose often 28.7 µM), for the others: at the top dose activity change, negative = inhibition, hits mostly inhibitors; 6.9% of 320,000 active; AID 504834; note: potency is the fitted concentration of half-maximal effect; % is set by controls: 0 for no effect and ±100 for the full control effect
#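 Two-generation exposure (96 h) targets delayed-death phenotype. Reporter parasites carrying integrated firefly luciferase, in red cells at 2% hematocrit and 0.05% parasitemia final, kept at 37 C, 5% CO2; luminescence loss indicates inhibition.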
# The depositor's hits bear a star; i = inactive; ? = inconclusive; . = no result shown; ! = repeats disagree; [ ] = another dose, or the depositor's remark. Shown are actives, neighbours in structure and some others; about 15% of the full set was active somewhere. Unless noted, calls come from the whole dose curve; as a rule, active = well fitted curve in the direction sought with a large enough effect; inconclusive = small, poorly fitted or top-dose-only effect, or another doubt; inactive = no such curve, though single readings can be large; an effect the other way counts as inactive or inconclusive.
SMILES,SARS PLP yeast,HCMV antiviral,HCV inh,Sm TGR block,Pf growth 48h,Pf growth 96h
NCCNc1ccc([N+](=O)[O-])c(Sc2nc3ccccc3[nH]2)c1,2%,51,-4%,1%,?,13µM*
CCNC(=O)CC1C(=O)N(c2ccc(F)cc2)C(=O)N1CCOC (stereo unspecified),.,10,.,7%,.,.
Cc1cc(C(=O)CSc2nnc(NCc3ccccc3)s2)c(C)n1C,2%,-2,?,3%,?,53%
COc1ccc(O)c(C(=O)c2cnc3c(c2)c(C)nn3C)c1,-12%,-2,-3%,-16%,?,?
Cc1cc(Oc2nc3c(C)cccn3c(=O)c2/C=C(\C#N)S(=O)(=O)c2ccccc2)ccc1Cl,9%,69,3%,2%,?,2.3µM*
O=C(NC(C(=O)N/N=C/c1cc([N+](=O)[O-])ccc1O)c1n[nH]c(=O)c2ccccc12)c1ccccc1 (stereo unspecified),20%,-89*,3%,-9%,?,?
CN(C)CCNC(=O)c1cc2c(s1)-c1ccc(Cl)cc1SC2,-4%,-100*,11µM*,15%,2.6µM*,52%
CCOC(=O)c1c(NC(=O)CSc2nc3ccccc3o2)sc(C(C)=O)c1C,-5%,203,2%,2%,33%,49%
O=C(CSc1ncnc2c1cnn2-c1ccc(F)cc1)NC1CCCC1,-1%,-17,6.3µM*,0%,49%,36%
COC(=O)/C=C1/S/C(=N/NC(=O)c2ccc(Cl)cc2Cl)NC1=O,5%,-34,-8%,18µM*,11%,14%
CCOC(=O)[C@]12CCC=C1N(Cc1ccccc1)C(=O)[C@H](CC(=O)NCCCN1CCCC1=O)C2,.,20,.,.,.,.
COc1cc(CNc2ccc(S(N)(=O)=O)cc2)ccc1OCc1ccccc1F,.,?,11µM*,.,.,.
COC(=O)c1ccc(NC(=O)CCn2cnnn2)cc1,.,-18,.,8%,.,.
CC(C)c1ccc(NC(=O)c2cc(S(=O)(=O)N3CCCC3)c[nH]2)cc1,1%,-77*,?,8%,?,-15%
O=C(CCCn1c(=O)c2cccn2c2ccccc21)Nc1cccc(Cl)c1,.,-70*,.,-9%,.,.
COC(=O)Cn1c(CN2CCN(c3ccc(F)cc3)CC2)nc2c1c(=O)n(C)c(=O)n2C,-3%,.,?,2%,.,-5%
O=C(N/N=C/c1ccncc1)c1cccc(N/N=C/c2ccncc2)c1,1%,19,-7%,6%,-15%,?
CCOC(=O)N1CCC(Nc2c(-c3ccc(C)c(C)c3)c(=O)c2=O)CC1,-3%,-21,-26%,7%,-7%,0.52µM*
CCOCCCn1c(=NC(=O)c2cccs2)c(C#N)cc2c(=O)n3cccc(C)c3nc21,0%,-39,?,-30%,1.9µM*,-7%
COc1ccc(C(=O)C(O)C(c2ccc(C)cc2)N2CCOCC2)cc1OC (stereo unspecified),0%,-18,-8%,-5%,2%,3%
Cc1ccc(N(C(=O)c2ccc(S(=O)(=O)N3CCOCC3)cc2)C2C=CS(=O)(=O)C2)cc1 (stereo unspecified),2%,-2,16%,-22%,-11%,8.3µM*
Cc1cc2c3c(c1C)C1(C(=O)N3C(C)(C)CC2C)C(C#N)=C(N)Oc2cc(O)ccc21 (stereo unspecified),10%,87,-7%,-25%,.,10µM*
CCC(=O)N1CCc2cc(S(=O)(=O)NCCC(=O)NCc3ccc(C)cc3)ccc21,.,-14,.,4%,.,.
Cc1ccc(OCc2cc(=O)n3cc(C)sc3n2)c(C)c1,.,-101*,.,6%,.,.
CC(/C=N/NC(=O)c1ccc(Br)cc1)=C\c1ccccc1,2%,-63*,2%,-7%,.,?
SMILES,SARS PLP yeast,HCMV antiviral,HCV inh,Sm TGR block,Pf growth 48h,Pf growth 96h
CCOc1cc(/C=N/NC(=O)c2cccnc2)ccc1OCC(=O)N1CCOCC1,?,26,5%,-2%,6%,i
Cc1ccccc1-c1nnc(SCC(=O)N2CCCC2)o1,-2%,-8,-17%,23%,55%,-14%
O=S(=O)(Nc1nc2ccccc2nc1Nc1cccc(S(=O)(=O)N2CCCCC2)c1)c1ccccc1,7%,-83*,?,2%,8.3µM*,2.1µM*
NC(=O)C1=C[C@H](c2ccccc2)C[C@H](OCc2ccc(CO)cc2)O1,0%,9,14%,?,21%,54%
CCc1ccc(C(O)c2ncc(-c3ccccc3Cl)[nH]2)cc1 (stereo unspecified),.,-96*,.,.,.,.
CC(C)(C)C(=O)Nc1ccc(-c2nc3ccccc3c(=O)o2)cc1,1%,-64*,12%,0%,32%,7%
C=CCn1c(C)nnc1SCC(=O)Nc1nccs1,2%,-30,16%,6%,?,3%
CCOc1ccc(NC(=O)Nc2nnc(N3CCCCC3C)s2)cc1 (stereo unspecified),.,-7,.,-18%,.,.
Cc1ccc(CCNC(=O)CCn2nc(-c3ccc(C)cc3)ccc2=O)cc1,.,0,.,8%,.,.
Cc1c(Cl)cccc1NC(=O)CSc1ncccc1C(=O)Oc1ccccc1Cl,.,-14,.,-8%,.,.
COC(=O)C1=C(C)N(Cc2ccco2)C(=O)/C1=C\c1ccc(N(C)C)cc1,-3%,-23,0%,-34%,27%,-13%
CN(CCc1ccccn1)C(=O)CC1C(=O)NCCN1Cc1ccc(-c2ccccc2)cc1 (stereo unspecified),-3%,27,26%,0%,?,12µM*
COC(=O)[C@H](CC(C)C)NS(=O)(=O)N(Cc1ccccc1)[C@@H](CC(C)C)C(=O)OC,-3%,25,-2%,-3%,8.3µM*,?
COCCCNC(=O)CSc1nc2cc3c(cc2c(=O)n1CCCCCC(=O)NCCc1ccc(OC)c(OC)c1)OCO3,.,8,.,-3%,.,.
CCN(CC)CCNC(=O)c1ccc(Cn2c(SCc3ccccc3)nc3cccnc32)cc1,.,21,.,37%,.,.
COc1ccc(C(=O)N2CCCCCC2)cc1OC1CCN(C(C)=O)CC1,-1%,-78*,.,0%,37%,10µM*
Cc1cc(C)n2nc(CNS(=O)(=O)c3ccccc3)nc2n1,.,16,.,-12%,.,.
CC(C)(O)[C@@H]1[C@@H]2C[C@@]3(CC[C@]4(C)C(CCC5[C@@]6(C)CC[C@H](O)C(C)(C)C6CC[C@]54C)[C@@H]13)C(=O)O2 (stereo partly specified),.,.,0%,.,.,.
